Compounds with a hit are over-represented: about 6.8% of the library has one in this group of screens.
MK inhibit: S. pneumoniae mevalonate kinase inhibition | purified MK, PK/LDH-coupled NADH absorbance 340 nm | inhibition, % at 10 µM | actives 0.48% (n = 65,000) | AID 555;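 active = ranked among the strongest by inhibition in the single 10 µM screen, a fixed top-ranked set picked for dose follow-up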
A340 absorber: absorbance at 340 nm; compound absorbance at 340 nm, fold over control; fold change at 10 µM; 65,000 tested, under 10 active;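 active = at 10 µM dose, initial 340 nm absorbance at least 2 fold that of control wells; inactive = change under 2 fold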;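 also: initial absorbance extrapolated from kinetic A340 decline of NADH oxidation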
PMK inhibit: S. pneumoniae PMK inhibition; purified PMK, PK/LDH-coupled NADH absorbance 340 nm; inhibition, % at 10 µM; actives 0.49% (n = 65,000);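 active = top-ranked compounds by inhibition in the single 10 µM screen, taking a fixed number of the strongest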;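 also: 0% = full reaction with DMSO carrier and 100% = background rate without enzyme reaction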
Spn DPM-DC inh: inhibitors of Streptococcus pneumoniae diphosphomevalonate decarboxylase; purified DPM-DC, PK/LDH coupled NADH fluorescence; calls only at 10 µM; actives 0.49% (n = 65,000); AID 556;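 active = the 320 compounds with the highest percent inhibition in the single-dose primary screen, excluding strongly autofluorescent ones, cut at about 32% in these data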;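 also: kinetic rate of NADH fluorescence loss reporting ADP formed by the decarboxylase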
NADH coupling: inhibition of NAD/NADH coupling enzymes, library profiling; coupled PK/LDH NADH assays, four targets; IC50, µM (titrated, usually from 10 µM), inactives show at the top dose inhibition; actives 0.02% (n = 65,000); AID 774;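 active = single-dose screening hits from any of four coupled enzyme assays that gave an IC50 when retested across doses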;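 also: the DPM-DC format reads NADH fluorescence rather than 340 nm absorbance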
Fluor 339 460: intrinsic fluorescence of library compounds, ex339/em460 – biochemical, MLSMR library, data from DPM-DC assay, artefact control, profiling panel; AID 709; fluorescence fold increase at 10 µM; compound autofluorescence, ex339/em460 nm, NADH buffer; hits give high values; 1 = no-compound wells, NADH background; actives 5.5% (n = 65,000);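 active = at 10 µM, mean starting fluorescence two-fold or more over control wells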;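 also: signal is the first read of a kinetic run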
The depositor's hits bear a star; i = inactive; . = no result shown; + = active, no number; [ ] = remark or other dose.

SMILES	MK inhibit	A340 absorber	PMK inhibit	Spn DPM-DC inh	NADH coupling	Fluor 339 460
CCCCn1c(=O)n(C)c(=O)c2c(C(F)(F)F)cc(-c3ccncc3)nc21	0.0	1.1	12.0	.	6.0%	2.11*
O=C(CN1c2cccc3cccc(c23)S1(=O)=O)N1CCOCC1	8.0	0.99	3.0	+[fluoresces]	1.0%	2.77*
Cc1ccc2cc(C#N)c(NCCCNC(=O)C3CCCO3)nc2c1 (stereo not drawn)	4.0	1.01	8.0	.	2.0%	2.93*
CCN(CC)S(=O)(=O)c1cc(Br)c(C)cc1OC	4.0	1.02	7.0	i	5.0%	1.06
Cc1ccc(NC(=O)N(CCCN2CCOCC2)Cc2cc3cc4c(cc3[nH]c2=O)OCO4)cc1	15.0	1.09	15.0	+	21.0%	2.93*
Cn1c(-c2ccccc2)cc2c3no[n+]([O-])c3ccc21	7.0	1.06	9.0	i	7.0%	1.05
COc1ccc2c(c1)c1ncn(CCN3CCCC3)c(=O)c1n2C	9.0	1.05	10.0	.	10.0%	3.69*
Cc1cc(NC(=O)c2cccc(C(=O)Nc3cc(C)on3)n2)no1	10.0	1	9.0	i	9.0%	1.07
CC1=CC(C)(C)Nc2ccc(C)cc21	5.0	1.01	6.0	i	7.0%	2.58*
O=C(O)CN1C(=O)c2cccc(Oc3ccc(Cl)cc3)c2C1=O	14.0	1.07	7.0	i	9.0%	1.06
CC1=C(SCCC#N)S/C(=C2\SC(C)=C(SCCC#N)S2)S1	9.0	1.05	8.0	i	6.0%	1.06
O=c1[nH]c(-c2cccnc2)nc2ccccc12	0.0	1.03	3.0	i	1.0%	1.07
COCCN1CC(O)=C(c2nc3ccccc3c(=O)[nH]2)C1=N	8.0	1.05	0.0	.	4.0%	3.71*
Cn1c(C(=O)N2CCCc3ccccc32)cc2sccc21	0.0	1.06	21.0	i	7.0%	1.04
O=C(COc1cnc2ccccc2n1)NCCC1=CCCCC1	2.0	1.07	11.0	+	16.0%	1.99
Cc1ccc(-c2nc3cc(NC(=O)C(C)C)ccc3o2)cc1	5.0	1.08	1.0	.	2.0%	2.46*
COc1ccc(OC)c(C2C3=C(CCCC3=O)Nc3nc4ccccc4n32)c1 (stereo not drawn)	9.0	1.13	8.0	i	7.0%	1.71
CCOC(=O)c1[nH]c2cc(OC)c(OC)cc2c1NC(=O)CN1CCN(C)CC1	7.0	1.14	0.0	.	4.0%	3.59*
CC1=C(C(=O)OC(C)C)C(c2cccs2)C2=C(CCCC2=O)N1 (stereo not drawn)	4.0	1.06	1.0	i	2.0%	1.52
CN1CCN(C(=O)N2CCNC2=O)CC1	17.0	1	21.0	i	13.0%	1.1
COCC(=O)NCCNc1nc2ccc(C)cc2cc1C	0.0	1.1	13.0	.	7.0%	3.52*
Cc1cc(NC(=O)c2ccc(NC(=O)C(C)Oc3ccccc3)cc2)no1 (stereo not drawn)	6.0	1.01	5.0	i	7.0%	1.12
CSc1nc(N)c(C#N)c(-c2ccc(Cl)cc2)c1C#N	1.0	1.01	4.0	i	4.0%	1.17
CCOC(=O)C1CCCN(Cc2ccc(O)c(OC)c2)C1 (stereo not drawn)	30.0	1.05	0.0	i	10.0%	1.1
O=C(C1CCN(Cc2ccc(OCc3ccccc3)cc2)CC1)N1CCCC1	59.0*	1.03	34.0*	i	31.0%	1.12
SMILES	MK inhibit	A340 absorber	PMK inhibit	Spn DPM-DC inh	NADH coupling	Fluor 339 460
CC(C)C(C(=O)NCC1CCCO1)N(Cc1ccco1)C(=O)CNS(=O)(=O)c1ccc(F)cc1 (stereo not drawn)	6.0	1.01	27.0*	i	11.0%	1.04
N#Cc1c(N)oc(-c2ccc3c(c2)OCO3)c1-c1ccc2c(c1)OCO2	2.0	1.09	15.0	.	9.0%	2.13*
O=c1oc2c(CN3CCCCC3)c(O)ccc2cc1-c1nc2ccccc2[nH]1	12.0	1.01	4.0	.	8.0%	3.97*
Cc1cccc(Cc2c(C)nc3c(C(=O)NCc4ccco4)cnn3c2C)c1	1.0	1.04	13.0	i	7.0%	3.85*
O=c1cc(C23CC4CC(CC(C4)C2)C3)[nH][nH]1	32.0	1.04	24.0	i	19.0%	1.13
O=C1c2ccccc2NC(c2ccccc2)N1c1ccc(O)cc1 (stereo not drawn)	13.0	1.06	13.0	i	9.0%	1.59
CCN(CCCNC(=O)CN1C(=O)COc2ccccc21)c1cccc(C)c1	0.0	1.04	7.0	i	2.0%	1.06
Cn1nnc(NC(=O)C(c2ccccc2)c2ccccc2)n1	4.0	1.02	7.0	i	4.0%	1.1
COc1ccc(-c2nc(C#N)c(NCc3ccc(C)cc3)o2)cc1OC	1.0	1.05	0.0	.	1.0%	2.11*
CC(C)(C)OCC(NC(=O)C(CC(N)=O)NC(=O)OC(C)(C)C)C(=O)OC(C)(C)C (stereo not drawn)	5.0	1	4.0	i	3.0%	1.08
COc1ccc(N(CC(=O)NCc2cccs2)S(=O)(=O)c2cccnc2)cc1	47.0*	1.05	10.0	i	20.0%	1.02
O=C1c2ccccc2NC(c2ccccn2)N1c1ccc(Cl)cc1 (stereo not drawn)	5.0	0.98	14.0	.	10.0%	4.83*
COc1ccccc1-n1c(CNc2c(C)cccc2C)nnc1SCC(=O)N1CCOCC1	7.0	1.01	8.0	i	7.0%	1.04
CCOC(=O)Cc1csc2nc3sc(C)c(C)c3c(=O)n12	6.0	1.18	11.0	i	8.0%	1.6
CC(=O)C(C)Oc1ccc2c3c(c(=O)oc2c1)CCCCC3 (stereo not drawn)	0.0	1.17	9.0	.	5.0%	3.69*
COc1ccc(S(=O)(=O)NCC(=O)N(CC(=O)NCC2CCCO2)c2ccccc2C)cc1 (stereo not drawn)	8.0	0.96	18.0	i	4.0%	1.05
Cc1ccc2[nH]c3c(NCCN4CCOCC4)ncnc3c2c1	8.0	1.03	6.0	i	6.0%	1.61
Cn1c(=O)[nH]c(=O)c2c1nc(NC1CCCCC1)n2CCO	0.0	1.03	1.0	i	1.0%	1.06
Cc1ccc(-c2cn3cccnc3n2)cc1NC(=O)c1ccc(Br)o1	0.0	1.02	17.0	.	4.0%	3.47*
COCCOC(=O)C1=C(C)NC2=C(C(=O)CC(c3cccs3)C2)C1c1ccsc1 (stereo not drawn)	2.0	1.05	12.0	i	12.0%	2.39*
Cc1cc(-c2nc3ncccc3o2)ccc1N	9.0	1.07	7.0	.	5.0%	2.95*
Cc1occc1C(=O)NCCCc1ccccc1	0.0	1.05	0.0	i	0.0%	1.09
CCOC(=O)C1CCN(Cc2ccc(C(=O)OC)cc2)CC1	60.0*	1.02	8.0	i	6.0%	1.01
CCN1CCN(c2ncnc3c2sc2nc(N4CCOCC4)c4c(c23)CCC4)CC1	14.0	1.08	0.0	i	14.0%	1.6

Bioassay records: PubChem, SRMLSC
